Assay outcomes from PubChem.
HSD17B inh = blocks hydroxysteroid 17-beta dehydrogenase activity. 75,000 compounds, 7.6% hits. Q99714. AID 893. Potency, µM (doses to about 57.1 µM), without a hit: at the top dose activity change, negative = inhibition, actives largely listed as inhibitors. recombinant HSD17B10, NADH fluorescence kinetic;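 note: the protocol describes HADH2 (HSD17B10) and not the HSD17B4 of the title; potency is the fitted concentration of half-maximal effect; % is set by controls: 0 for no effect and ±100 for the full control effect; nearly all actives have a fitted effect of over 70% in size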
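20 nM HADH2, pH 9.0 Tris/Tween; cpd preinc 15 min RT; start w/ 1 mM NAD+ + 90 uM b-hydroxybutyryl-CoA; kinetic fluor ex360/em450 q30s x 4 min; delta last-first.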
HADH2 inh = blocks human hydroxyacyl-CoA dehydrogenase type II; 73,000 compounds, 3.4% hits; AID 886; recombinant HADH2, NADH fluorescence, beta-hydroxybutyryl-CoA; Q99714; Potency, µM (series often up to 57.1 µM), for inactives: at the top dose activity change, negative = inhibition, usual class: inhibitors; note: potency is the fitted concentration of half-maximal effect; % is set by controls: 0 for no effect and ±100 for the full control effect; nearly all actives have a fitted effect of over 60% in size
Target sequence (Q99714 whole entry, looked up, one chain of several): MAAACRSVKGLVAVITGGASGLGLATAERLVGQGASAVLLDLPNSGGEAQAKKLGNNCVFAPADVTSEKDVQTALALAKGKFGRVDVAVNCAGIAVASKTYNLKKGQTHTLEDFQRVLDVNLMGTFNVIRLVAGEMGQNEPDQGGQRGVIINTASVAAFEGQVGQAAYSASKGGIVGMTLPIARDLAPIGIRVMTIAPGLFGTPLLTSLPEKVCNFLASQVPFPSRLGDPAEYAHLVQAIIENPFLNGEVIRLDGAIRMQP
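Read-out: 360 nm excitation, 450 nm emission, kinetic over 4 min. Conditions: His-tagged human HADH2 20 nM, pH 9.0 Tris with Tween-20, 1 mM NAD+, 90 uM beta-hydroxybutyryl-CoA.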
4-MU autofl = 4-MU region autofluorescence. max dye-equivalent concentration, M. compound autofluorescence, 340/450 nm, 4-MU equivalents; active compounds read high. 59,000 compounds, 11% hits; in the data active = max dye-equivalent concentration above about 10 nM; inconclusive = mostly about 1.1 nM to 9.6 nM
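Compounds in 100 mM Tris, pH 8.0, sat 15 min at room temperature before fluorescence was read at 340 nm excitation/450 nm emission; a per-plate six-point 4-MU standard curve converted signals to dye-equivalent concentration at each compound concentration.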
CRE Fsk mod = modulators of forskolin-stimulated CRE signaling in CHO cells; 71,000 compounds, 2.5% hits; CHO CRE-bla reporter (cAMP response element driving beta-lactamase), forskolin EC10, beta-lactamase ratio; Potency, µM (doses to about 38.2 µM), inactives show at the highest dose activity change, negative = inhibition, actives largely listed as activators; active = well fitted activation curve with a large enough effect in the signal ratio, with a control signal flat, not every such curve was filed as active; inconclusive = small, poorly fitted or top-dose-only effect, or effect the other way, or a change in a side signal; the % refers to the signal ratio; note: potency is the fitted concentration of half-maximal effect; % of control where 0% means no effect
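CRE-bla CHO cells stimulated with EC10 NKH 477 (water-soluble forskolin) and compound titrations, 3 h at 37C; beta-lactamase read with CCF4 after 2 h at room temperature. Activity from 460/530 nm emission ratio, AC50 values for positive or negative modulation.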
AID923 = qHTS Assay for Allosteric/Competitive Inhibitors of Caspase-1: Spectroscopic Profiling in AFC Spectral Region | compound fluorescence, AFC spectral region (405/520 nm) | Potency, µM (series often up to 57.5 µM), without a hit: at the highest dose fluorescence increase, hits mostly activators | 75,000 compounds, 1.1% hits | AID 923, 2007; note: potency is the fitted concentration of half-maximal effect; 0% is about no effect
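Titrations up to 57 uM read every 20 sec for 3 min (405/520 nm) with 50 nM caspase 1 and 5 uM Ac-WEHD-AFC, pH 7.5 HEPES buffer. Fluorescence-vs-time intercept gave baseline, scaled against on-plate AFC standard.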
A350 fluor = A350 region autofluorescence. 59,000 compounds, 11% hits. Compound autofluorescence, 340/450 nm, Alexa 350 dye-equivalents; active compounds read high. max dye-equivalent concentration, M; in the data active = max dye-equivalent concentration above about 10 nM; inconclusive = mostly about 1.1 nM to 9.6 nM
* marks the source's active call; other numbers are inactive results; i = inactive; u = inconclusive; x = not tested or not shown; [ ] = dose if it differs, or a comment. Shown are actives, neighbours in structure and some others; about 14% of the full set was active somewhere. Unless noted, calls come from the whole dose curve; as a rule, active = well fitted curve in the direction sought with a large enough effect; inconclusive = small, poorly fitted or top-dose-only effect, or another doubt; inactive = no such curve, though single readings can be large; an effect the other way counts as inactive or inconclusive.

SMILES | HSD17B inh | HADH2 inh | 4-MU autofl | CRE Fsk mod | AID923 | A350 fluor
COC(=O)CSc1nnc2c3c4c(sc3nc(-n3nc(C)cc3C)n12)COC(C)(C)C4 | 25.1µM* | u | 5.82e-08M* | u | 0.0% | 7.76e-08M*
Nc1ccn([C@H]2CC[C@H](CO)O2)c(=O)n1 | x | -17.3% | i | -4.3% | x | i
CCCc1c(-c2ccc(O)cc2)nn(-c2ccc(O)cc2)c1-c1ccc(O)cc1 | 15.8µM* | 3.16µM* | i | u | -4.3% | i
CC(CCC(=O)O)(c1cc(Br)c(O)c(Br)c1)c1cc(Br)c(O)c(Br)c1 | u | u | i | u | 2.9%[11.5 µM] | i
NCCC[C@@H](CC(=O)N[C@@H]1CCCC[C@H]1C(=O)N[C@H](CC(=O)N[C@@H](CCC(=O)O)CC(=O)O)Cc1c[nH]c2ccccc12)NC(=O)C[C@H](Cc1ccccc1)NC(=O)[C@@H]1CCCC[C@H]1N | x | -14.3% | x | -20.3% | x | x
Cc1noc(C)c1-c1nc(NCc2cccs2)c2ccccc2n1 | u | 25.1µM* | i | u | 1.7% | i
CCCC(=O)Nc1sc2c(c1C#N)CCCC2 | x | x | i | x | x | i
CCc1c(C)c2ccc(OCC(=O)N(C)C)c(C)c2oc1=O | 31.6µM* | 25.1µM* | 1.23e-08M* | 6.31µM* | -2.0% | 1.16e-08M*
Clc1ccc(C2CC(c3cccs3)n3ncnc3N2)c(Cl)c1 (centres undefined) | -5.5% | -0.5% | x | 14.2% | 3.3% | x
CCn1c2ccccc2c2cc(/C=N/n3cnnc3)ccc21 | 25.1µM* | 25.1µM* | 3.16e-07M* | u | 15.4% | 3.12e-07M*
CC1(C)Cc2c(sc3c4nnnn4c4nnnn4c23)CO1 | x | x | u | x | x | 1.15e-08M*
Cc1ccsc1/C=C\C1=NCCCN1C | -2.2%[25.6 µM] | 7.6%[25.6 µM] | i | -0.7%[17.1 µM] | -0.5%[25.7 µM] | i
CCOC(=O)c1c(NC(C)=O)sc2c1CCCNC2=O | 4.1% | 3.0% | i | 12.6µM* | 0.0% | i
O=C(O)C(Oc1ccc2c3c(c(=O)oc2c1)CCC3)c1ccccc1 (centres undefined) | 25.1µM* | -24.1% | 9.29e-08M* | 3.0% | -1.0% | 1.06e-07M*
CC1CCN(S(=O)(=O)c2cc(Cl)ccc2Br)CC1 | -7.9% | -8.5% | u | u | 0.4% | 1.41e-08M*
COc1ccc(CNC(=O)CN(CC2CCCO2)C(=O)CNS(=O)(=O)c2ccc(C)cc2)cc1 (centres undefined) | 17.7% | 0.1% | 1.24e-08M* | -3.3% | 1.4% | 1.23e-08M*
COC(=O)[C@@]1(Cc2ccc(F)cc2)[C@H]2c3cc(C(=O)N4CCCC4)n(CCc4c[nH]c5cc(F)ccc45)c3C[C@H]2CN1C(=O)c1ccccc1 | 18.5% | -1.4% | x | -15.1% | 4.8% | x
NC[C@H](O)c1ccc(O)c(O)c1 | 12.0% | 0.794µM* | i | -3.8% | 1.1% | i
Cc1nc2c(ccc3nc(NC(=O)c4ccc(S(=O)(=O)N(C)C)cc4)sc32)s1 | 6.5% | 70.6% | 9.26e-08M* | 6.0% | -1.3% | 9.87e-08M*
O=C(O)C1C2C=CC(C2)C1C(=O)NCc1ccccn1 (centres undefined) | 9.0% | 5.1% | i | -7.6% | 0.3% | u
CCN(C(=O)CN1CCN(c2ccc(OC)cc2)CC1)c1c(N)n(Cc2ccccc2)c(=O)[nH]c1=O | 0.2% | -2.3% | u | 4.3% | -0.8% | 1.31e-08M*
COC(=O)c1[nH]c2ccccc2c1NC(=O)CN1CCN(c2cccc(OC)c2)C(C)C1 (centres undefined) | u | -0.9% | 1.24e-08M* | 28.0% | 1.8% | u
CSCC[C@H](NC(=O)Nc1ccc(C)cc1)C(=O)O | -6.1% | 4.5% | 3.72e-08M* | -2.4% | 0.9% | 5.36e-08M*
COc1ccc2c(c1)OC(O)(C(F)F)CC2=O (centres undefined) | -0.5% | -9.6% | x | -5.6% | 1.2% | x
CCc1ccc2c(-c3cccc(Cl)c3)nc(=O)n(CC)c2n1 | 31.6µM* | 4.1% | x | 0.794µM* | -1.5% | x
CN(C(=O)c1cnc(N2CCN(c3ncccn3)CC2)c2ccccc12)c1ccc(Cl)cc1 | -10.1% | u | 1.45e-08M* | -3.5% | 1.2% | 1.11e-08M*
Cc1cc(C)n(-c2nc3sc4c(c3c3nnc(SC(C)C)n23)CC(C)(C)OC4)n1 | u | 2.3% | 2.21e-08M* | -8.0% | 3.2% | 2.88e-08M*
